Source: PubChem (National Center for Advancing Translational Sciences (NCATS))
This is a sample that favours compounds with a hit; in the whole collection about 7.3% have one here.
HCMV inh = human cytomegalovirus inhibition; HFF cells, HCMV-luciferase reporter, 72 h; active compounds read low; activity change, negative = inhibition, % at 57.5 µM; 410,000 tested, 4.5% active; AID 1259415; in the data active means activity change below about -60%; inconclusive means no clear call, values can overlap the other calls; inactive means above about -39%
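Steps: HFFs plated, 16 h 37C; compounds added; HCMV-luciferase added to MOI 1 PFU/cell; 72 h 37C; OneGlo reagent, 5 min room temperature; luminescence read, normalized to controls.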
HCV inh = HCV inhibition; Huh7.5.1 HCVcc-Cre infection, luciferase reporter, 44 h; Potency, µM (titrated, usually from 41.8 µM), usual class: inhibitors; 340,000 tested, 3.4% active; AID 651820
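Cells seeded at 1,000/well and cultured 4 h, then compounds added followed by HCVcc-Cre virus (~0.5 moi). After 44 h further culture, luciferase substrate was added, plates held 15 min at room temperature, and luminescence read for 15 sec.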
VACV Venus inh = inhibitors of vaccinia virus (Venus reporter). Vaccinia virus Venus reporter expression, fluorescence. Potency, µM (highest dose often 36.5 µM), hits mostly inhibitors. 330,000 tested, 0.46% active. AID 720580; calls by dose curve; tested in A549 cells; further: nearly all actives have a fitted effect of over 30% in size
Vaccinia mCherry = vaccinia inhibition (mCherry reporter) | AID 720579 | 310,000 tested, 0.63% active | Potency, µM (doses to about 36.5 µM), hits mostly inhibitors | Vaccinia virus mCherry reporter infection, fluorescence; calls by dose curve; tested in A549 cells; further: nearly all actives have a fitted effect of over 35% in size
FMDV antiviral = foot and mouth disease virus antiviral activity; FMDV antiviral cell-based qHTS; 410,000 tested, 1.2% active; AID 1159524; Potency, µM (highest dose often 57.9 µM), actives largely listed as inhibitors; calls by dose curve; tested in HEK293T cells; further: read-out not given here; nearly all actives have a fitted effect of over 45% in size
HCV confirm = confirmation of hepatitis C virus inhibitors; 640 tested, 78% active; Potency, µM (top dose mostly 41.8 µM), actives largely listed as inhibitors; HCVcc-Cre infectious virus cell assay, luciferase, inhibition; shares compounds with HCV inh; further: nearly all actives have a fitted effect of over 80% in size
HCV cytotox = host cell cytotoxicity counter-screen for HCV inhibitors; shares compounds with HCV inh; HCV host cell line cytotoxicity counterscreen; Potency, µM (doses to about 41.8 µM), actives largely listed as inhibitors; 640 tested, 22% active;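 further: 44 h compound exposure; nearly all actives have a fitted effect of over 55% in size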
Hits are given with their value; . = inactive; ? = inconclusive; / = no result given. Unless noted, the call rests on the fitted dose curve; in most records, active means well fitted curve in the direction sought with a large enough effect; inconclusive means small, poorly fitted or top-dose-only effect, or another doubt; inactive means no such curve, though single readings can be large; an effect the other way counts as inactive or inconclusive.

SMILES | HCMV inh | HCV inh | VACV Venus inh | Vaccinia mCherry | FMDV antiviral | HCV confirm | HCV cytotox
C=C(c1nc2ccccc2s1)C1Cc2cccc3c2N(CCC3)C1 (configuration not stated) | / | / | . | . | / | / | /
CCOc1ccc2c(C)nc(NC3=NC(C)(C)C=C(C)N3)nc2c1 | . | 5µM | ? | . | . | 7µM | ?
Cc1cc(C)c2cc(C(=O)N3CCc4ccccc4C3)[nH]c2c1 | . | ? | . | ? | . | ? | .
CN1CCC(C)(C(=O)Nc2ccc3c(c2)OCCO3)C1 (configuration not stated) | . | / | . | . | . | / | /
CC(C)CCNC(=O)Cn1c(SCc2cccc(F)c2)nc2ccncc21 | / | / | . | . | / | / | /
CN(C)Cc1csc(NC(=O)Nc2ccccc2-c2ccccc2)n1 | . | / | . | . | . | / | /
CC(=O)Nc1ccc(NC2=C(Cl)C(=O)c3ccccc3C2=O)cc1 | -101 | 3.2µM | ? | ? | 28µM | 25µM | 22µM
Cc1c(Cl)cccc1NC(=S)C(=C([O-])c1ccc(Cl)s1)[n+]1ccccc1 | . | . | . | . | . | / | /
O=C(NCc1ccccn1)c1ccc2c(=O)n3nc(Nc4ccccc4)sc3nc2c1 | . | . | / | / | . | / | /
c1ccc2c(c1)[nH]c1c(N3CCCC3)ncnc12 | ? | 8.9µM | ? | / | 13µM | 7µM | 16µM
Cc1cc(C)nc(N(C#N)CCOc2ccccc2)n1 | . | ? | . | . | . | / | /
Cc1ccc2c(c1)N(CC(=O)NC1CCC(C)CC1)C(=O)c1cccnc1O2 (configuration not stated) | . | . | . | . | . | / | /
Cc1cc(C(=O)CSc2nnc(-c3ccco3)o2)c(C)n1Cc1ccco1 | . | ? | . | . | . | 16µM | ?
O=C(Nc1ccc(S(=O)(=O)Nc2ccccc2)cc1)c1ccc(CN2CCOCC2)cc1 | -90 | 2.2µM | / | / | ? | 1.8µM | .
COc1ccc(OCC(=O)Nc2ccc(N3CCN(C(=O)c4ccco4)CC3)cc2)cc1 | ? | . | . | . | . | / | /
CCCCCOC(=O)CSc1nc2c(c(=O)[nH]c(=O)n2C)n1Cc1ccc(Cl)cc1 | . | 2.8µM | . | . | . | 5.6µM | .
O=C(Nc1ccc(CN2CCS(=O)(=O)CC2)cc1)c1ccc(C(F)(F)F)cc1 | -61 | 5.6µM | . | . | ? | 5µM | 13µM
CCc1c(C)nc2ncnn2c1NCCc1ccc(Cl)cc1 | ? | ? | . | . | 14µM | 7µM | ?
Cc1cc(C)nc(S[C@H]2C[C@@H](C(=O)N3CCN(c4ccccc4F)CC3)N(Cc3ccccc3F)C2)n1 | / | / | . | . | . | / | /
O=C(CCCc1nc2ccccc2s1)Nc1nccs1 | . | . | . | . | . | / | /
CCOc1cc(-c2noc(-c3ccncc3)n2)cc(Br)c1OC | . | ? | / | / | . | ? | .
Cc1ccc(Cn2ncc3c(N4CCN(CCc5ccccc5)CC4)ncnc32)cc1 | . | 5µM | . | . | ? | 11µM | 25µM
O=C(O)Cn1ncc2ccccc2c1=O | . | . | . | . | . | / | /
COCCn1cnnc1SCC(=O)Nc1cccc(S(=O)(=O)N(C)c2ccccc2)c1 | . | . | . | . | . | / | /
CC1(C(=O)NS(=O)(=O)c2ccc(Cl)s2)CCN1C(=O)c1ccccc1CCc1ccccc1 (configuration not stated) | . | / | . | . | . | / | /
SMILES | HCMV inh | HCV inh | VACV Venus inh | Vaccinia mCherry | FMDV antiviral | HCV confirm | HCV cytotox
O=C1c2ccccc2C(=O)c2c1cccc2N(CCO)CCO | . | . | . | . | . | / | /
Cc1ccc2cc(C#N)c(N3CCCN(C(=O)C4CCCO4)CC3)nc2c1 (configuration not stated) | . | . | / | / | . | / | /
C=C1C(=O)O[C@@]23[C@H]1CC[C@@H](C)[C@@H]2CC[C@@]1(C)O[C@@H]31 | / | 2.8µM | ? | ? | ? | ? | .
COc1ccc(/C=N/Nc2nc(-c3cccc(S(=O)(=O)N4CCCC4)c3)cs2)c(OC)c1 | -65 | 4µM | ? | ? | ? | 10µM | .
OC(c1cc(-c2ccc(C(F)(F)F)cc2)nc(C(F)(F)F)c1)C1CCCCN1 (configuration not stated) | -102 | 5µM | 11µM | ? | ? | 14µM | ?
Cc1cc(Br)ccc1NC(=O)CN1C(=O)C2CC=CCC2C1=O (configuration not stated) | . | . | / | / | . | / | /
COc1cccc(C2C3=C(N=c4s/c(=C\c5ccc(O)cc5)c(=O)n42)c2ccccc2CC3)c1OC (configuration not stated) | . | . | . | . | . | / | /
C/C(=N\Nc1cccc2cccnc12)c1ccccc1O | . | . | . | ? | . | / | /
COc1ccc(/C=C/C(=O)Nc2cccc(S(=O)(=O)NC3=NCCCCC3)c2)cc1OC | . | 6.3µM | / | / | 40µM | 20µM | ?
COC(=O)c1ccc(/C=C/c2c(-c3ccsc3)oc3ccc(N4CCOCC4)cc23)cc1 | . | . | . | . | . | / | /
Cc1cccc(N2CCc3c2nc2ccccc2c3N)c1 | . | 8.9µM | . | ? | . | 22µM | .
Cc1noc(/C=C/c2ccccc2F)c1S(=O)(=O)N1CCC(C(=O)N2CCN(C)CC2)CC1 | . | 4µM | / | / | . | 22µM | ?
Nc1nc(F)nc2c1ncn2[C@@H]1O[C@H](CO)[C@@H](O)[C@H]1O | -96 | 0.79µM | 1.1µM | 1µM | ? | 2µM | 6.3µM
C=CCn1c(-c2cccs2)nc2ccccc21 | . | ? | . | / | . | . | .
Cc1ccc(-n2c(=O)c3ccccc3n(CC(=O)Nc3cccc(C(F)(F)F)c3)c2=O)cc1 | . | / | . | . | . | / | /
CCOc1ccccc1NC(=O)C1CCN(S(=O)(=O)Cc2ccccc2)CC1 | . | / | . | . | . | / | /
Cc1ccc(S(=O)(=O)N2CCc3cc(C(=O)Nc4ccc(C(F)(F)F)cc4)ccc32)cc1 | . | / | . | . | . | / | /
CCOC(=O)c1c(-c2ccccc2)oc2ccc(O)cc12 | . | 2.8µM | / | / | . | 14µM | .
COc1ccc(Cl)cc1NC(=O)C(OC)c1ccccc1 (configuration not stated) | . | 6.3µM | . | . | . | 20µM | .
CCNC(=S)/N=C(\N)Nc1nc(C)c2cc(C)ccc2n1 | . | 3.2µM | ? | ? | . | ? | .
CCOC(=O)N1CCc2c(sc(NC(=O)C3=COCCO3)c2C(N)=O)C1 | . | / | ? | ? | . | / | /
COc1ccc2c(c1)sc(N)[n+]2Cc1cc(C)cc2cccnc12 | ? | 8.9µM | ? | ? | . | 16µM | ?
Cc1cc(C)n(-c2ccc(C(=O)Nc3ccc4c(c3)OCCO4)cc2)n1 | . | ? | . | / | . | ? | .
Cc1nc2c(-c3ccccc3)c(C)[nH]n2c(=O)c1Cc1ccc(C(C)C)cc1 | . | / | ? | ? | ? | / | /
COc1ccccc1NS(=O)(=O)c1cc(NC(=O)/C=C/c2cccs2)ccc1N1CCOCC1 | . | ? | . | . | . | 20µM | .
Cc1cnc(NC(=O)CCCc2nc3ccccc3s2)s1 | -101 | 2.8µM | 5.6µM | / | . | 16µM | .
O=C(COc1ccc(S(=O)(=O)NC2CCCCC2)cc1Cl)NCc1ccc2c(c1)OCO2 | . | ? | / | / | . | / | /
CC1CCN(C(=O)CSc2nc(-c3ccc(F)cc3)cc(C(F)(F)F)n2)CC1 | . | / | . | . | . | / | /
CCC(=O)N1CCN(c2ccccc2NC(=O)c2ccc(-c3cccc([N+](=O)[O-])c3)o2)CC1 | . | ? | . | . | . | / | /
